Assays:
Format in all cases: functional
Plasmodium falciparum [1] = test: GSK_TCMDC: Inhibition of Plasmodium falciparum 3D7 in whole red blood cells, using parasite LDH activity as an index of growth. Test compounds present at 2uM
Plasmodium falciparum [2] = test: GSK_TCMDC: Inhibition of Plasmodium falciparum Dd2 in whole red blood cells, using parasite LDH activity as an index of growth. Test compounds present at 2uM
HepG2 = test: GSK_TCMDC: Percent inhibition of human HepG2 cell line. Test compounds present at 10uM.

Row | SMILES | Inhibition (Plasmodium falciparum [1]) | Inhibition (Plasmodium falciparum [2]) | Inhibition (HepG2)
1 | COc1ccccc1-c1cccc(CNC2CCN(CC3Cn4c(=O)ccc5ccc(F)c3c54)CC2)c1.O=C(O)C(F)(F)F (stereo not given) | 91% | 0% | 30%
2 | COc1cc2c(cc1OCCN1CCC(N3CCCCC3)CC1)N(C(=O)/C=C/c1ccccc1Cl)CC2 | 100% | 41% | 36%
3 | O=C(Nc1cccc(CN2CCCN(Cc3ccc(O)cc3)CC2)c1)c1ccc(-c2ccccc2)cc1.O=C(O)C(F)(F)F | 100% | 93% | 33%
4 | CC1(C)N=C(N)N=C(N)N1CCc1ccccc1.Cl | 93% | 0% | 50%
5 | Cc1ccc2[nH]c(C)cc(=NN=Cc3cccc(Cl)c3)c2c1 | 100% | 98% | 12%
6 | O=C(CCc1nc2c(cnn2-c2ccccc2)c(=O)[nH]1)NC1CCSc2ccccc21 (stereo not given) | 95% | 52% | 10%
7 | O=C(O)C(F)(F)F.O=[N+]([O-])c1cccc(CNC2CCN(Cc3ccc(C(F)(F)F)cc3)CC2)c1 | 99% | 28% | 0%
8 | Cc1ccc(NC(=O)c2cc([N+](=O)[O-])ccc2NCc2cccnc2)cc1Cl | 86% | 58% | 9%
9 | CN(Cc1ccncc1)C(Cc1ccccc1)C1CCN(Cc2ccc(O)c(Cl)c2)CC1 (stereo not given) | 96% | 97% | 22%
10 | CCOc1ccc2[nH]c(-c3ccccc3)cc(=NN=Cc3ccncc3)c2c1 | 100% | 100% | 19%
11 | CN(C)CCOc1cc(NC(=O)Nc2ccc(Cl)cc2C(F)(F)F)ccc1I | 96% | 16% | 0%
12 | CC(C)(CNC(=O)C1CCN(Cc2ccoc2)CC1)c1nc(-c2ccc(Cl)c(O)c2)c(-c2ccncc2)[nH]1.Cl | 93% | 66% | 0%
13 | CCOc1cccc(C(=O)Nc2ccc(-c3nc4ccccc4[nH]3)cc2)c1 | 96% | 30% | 40%
14 | CC(O)C1CCCCN1C(=O)c1cccc(-c2cccc(-c3nc4cc(F)ccc4[nH]3)c2)c1 (stereo not given) | 100% | 99% | 42%
15 | c1ccc2oc(-c3cc4ccncc4cc3OC3CCNCC3)cc2c1 | 100% | 96% | 11%
16 | C[C@H](NC(=O)c1c(OC2CN(C(c3ccccc3)c3ccccc3)C2)c(-c2ccccc2)nc2ccccc12)C1CCCCC1 | 92% | 74% | 0%
17 | CS(=O)(=O)Cc1ccc(Nc2nccc(-c3c(-c4cccc(NC(=O)c5c(F)cccc5F)c4)nn4ccccc34)n2)cc1 | 99% | 75% | 78%
18 | Cc1cccc2nc(-c3ccc(-c4cccc(CNCCc5ccncc5)c4)s3)[nH]c12.O=C(O)C(F)(F)F | 100% | 89% | 11%
19 | CC(C)Sc1nc2c(c(=O)n1Cc1ccco1)C1(CCCC1)Cc1ccccc1-2 | 98% | 10% | 8%
20 | CC(C)(C)NCC(O)COc1ccc(Cl)cc1C1=NNC(=O)CC1.Cl (stereo not given) | 96% | 0% | 6%

Row | SMILES | Inhibition (Plasmodium falciparum [1]) | Inhibition (Plasmodium falciparum [2]) | Inhibition (HepG2)
21 | CC(C)c1cc(Oc2c(I)cc(CCNC(=N)N)cc2I)ccc1O.Cl | 98% | 54% | 19%
22 | Br.CC(C)(Cc1ccc(Cl)cc1)NCCCCCCNCCc1ccc(O)c(O)c1 | 90% | 0% | 45%
23 | COc1cccc2c(NCCNc3ccnc4c(OC)cccc34)ccnc12.Cl | 93% | 86% | 11%
24 | O=C(C=Cc1ccc(Cl)c(Cl)c1)NCCCCCN1CCCC(CCCNC(=O)c2cccs2)C1 (stereo not given) | 89% | 0% | 24%
25 | CNC(=O)c1cnc(Nc2ccc(N3CCOCC3)cc2)nc1Nc1cccc(O)c1.O=C(O)C(F)(F)F | 90% | 78% | 23%
26 | Cl.O=C(/C=C/c1ccc(Cl)c(Cl)c1)N1CCC(CN2CCC(c3c[nH]c4ncccc34)CC2)CC1 | 84% | 20% | 38%
27 | CCOC(=O)c1cn(CC)c2cc(F)c(OC3CC4CCC3(C)C4(C)C)cc2c1=O (stereo not given) | 91% | 70% | 0%
28 | O=C(Nc1ccc(Cl)cc1C(=O)Nc1cccc(F)c1)c1ccc([N+](=O)[O-])cc1 | 89% | 54% | 10%
29 | COc1cc(CCCOc2c(N)nc(N)nc2N)cc(OC)c1OC | 88% | 0% | 8%
30 | CCC1(CC)C(=O)N=C(N2CCCCC2)N(C)C1=O | 89% | 66% | 0%
31 | O=C(/C=C/c1ccc(Cl)c(Cl)c1)NCCCCCN1CCCN(C(=O)Nc2ccc(Cl)c(C(F)(F)F)c2)CC1 | 100% | 16% | 35%
32 | O=S(=O)(c1ccc(Oc2ccccc2)cc1)N(CCC(O)(C(F)(F)F)C(F)(F)F)Cc1cccc(O)c1 | 100% | 99% | 0%
33 | CCC(C)NC(=O)Nc1ccc(-c2cccc(-c3nc4cccc(C)c4[nH]3)c2)cc1 (stereo not given) | 100% | 83% | 55%
34 | COc1ccc(Nc2nc(N/N=C/c3cc(Br)ccc3O)nc(Nc3ccc([N+](=O)[O-])cc3)n2)cc1 | 97% | 37% | 27%
35 | COc1ccc(CNCc2ccc(F)cc2)cc1-c1ccc(S(=O)(=O)NCCN2CCCC2)s1.O=C(O)C(F)(F)F | 100% | 65% | 61%
36 | CC(=O)Nc1cccc(C(=O)Nc2ccc(-c3cccc(-c4nc5cccc(C)c5[nH]4)c3)cc2)c1 | 100% | 50% | 86%
37 | COc1ccc2c(=NN=Cc3ccccc3)cc(C)[nH]c2c1 | 100% | 49% | 0%
38 | COc1cccc(-c2cc(C(F)(F)F)n3ncc(C(=O)Nc4cc(Cl)ccc4O)c3n2)c1 | 99% | 99% | 0%
39 | O=[N+]([O-])c1cc(/C=N/Nc2nc3ccccc3[nH]2)ccc1O | 98% | 14% | 0%
40 | Nc1ccc2[nH]cc(C3CCN(CC4CCN(C(=O)/C=C/c5ccc(Cl)c(Cl)c5)CC4)CC3)c2n1 | 99% | 97% | 53%

Row | SMILES | Inhibition (Plasmodium falciparum [1]) | Inhibition (Plasmodium falciparum [2]) | Inhibition (HepG2)
41 | O=C(NCc1cccc(Br)c1)c1ccc(CNC2CCN(Cc3ccccc3)CC2)cc1.O=C(O)C(F)(F)F | 100% | 49% | 3%
42 | O=C(NCCN1CCCC1)c1cccc(-c2ccc(-c3nc4cc(F)ccc4[nH]3)s2)c1 | 100% | 4% | 51%
43 | COc1cc(Nc2ccnc3ccc(C(F)(F)F)cc23)ccc1OCCCc1ccccc1 | 99% | 51% | 11%
44 | COc1cc(-n2cnc3cc(-c4ccc(Cl)cc4)sc3c2=O)ccc1OCCN1CCC(c2cccc(NC(C)=O)c2)CC1.O=C(O)/C=C\C(=O)O | 99% | 80% | 61%
45 | CCCCCCNC(=N)c1ccc(OCCCCCOc2ccc(C(=N)NCCCCCC)cc2)cc1.Cl | 97% | 98% | 55%
46 | COc1ccc2nccc([C@@H](O)CN3CCC(NC(=O)C(c4ccccc4C)N4CCC(Cc5ccccc5)CC4)CC3)c2c1 (stereo not given in full) | 100% | 97% | 10%
47 | O=C(CCc1cccnc1)Nc1cccc(-c2ccc(-c3nc4cc(C(F)(F)F)ccc4[nH]3)cc2)c1 | 93% | 0% | 38%
48 | CCn1c(-c2nonc2N)nc2c(-c3cccc(NC(=O)Nc4cccc(OC)c4)c3)ncc(OCCCN)c21.O=C(O)C(F)(F)F | 92% | 69% | 1%
49 | CN1CCCc2cc(NC(=O)C=Cc3ccc(-c4ccc(F)cc4F)o3)ccc2C1.O=C(O)C(F)(F)F | 90% | 27% | 5%
50 | Cl.Oc1ccc(C2CNCCc3c2cc(O)c(OCc2ccccc2)c3Cl)cc1 (stereo not given) | 98% | 8% | 14%
51 | O=C(Nc1ccc(Cl)cc1)Nc1ccc2c(c1)N1CCN=C1S2 | 99% | 100% | 15%
52 | O=S(=O)(c1cc(Cl)c(Cl)cc1Cl)N1CCCCC(c2ccc(C(F)(F)F)cc2)=N1 | 98% | 99% | 9%
53 | O=C(N[C@@H](Cc1ccccc1)C(=O)NC1CCCCCC1)c1ccc(O)c(-c2cccc(C(F)(F)F)c2)c1 | 98% | 70% | 0%
54 | Cc1ccc(Nc2nc3cc(Nc4ccnc(Nc5ccc(CS(C)(=O)=O)cc5)n4)ccc3o2)cc1 | 99% | 66% | 54%
55 | COc1ccc(Cl)cc1N1CCN(CCCNC(=O)c2ccc(-c3nc4cc(Cl)c(Cl)cc4[nH]3)c(C)c2)CC1 | 100% | 0% | 4%
56 | Cc1ccc(O)cc1Nc1ccnc2cc(-c3nccs3)ccc12.Cl | 100% | 83% | 63%
57 | CCOC(=O)N1CCN(CCCNc2c3ccc(Cl)cc3nc3ccc(OC)cc23)CC1 | 100% | 100% | 52%
58 | CO/C(=C\C=C\c1cc2cc(Cl)c(Cl)cc2[nH]1)C(=O)NCCCNCCN(C)c1ccccc1 | 100% | 55% | 33%
59 | Cc1c(S(=O)(=O)Nc2ccc3ccn(CCN(C)C)c3c2)sc2ccc(Cl)cc12.Cl | 98% | 94% | 15%
60 | COc1ccc2nccc(NC(=O)N3CCC(NCCOc4cc(F)cc(F)c4)CC3)c2n1.O=C(O)C(=O)O | 86% | 38% | 14%

Source: ChEMBL document CHEMBL1157539, “Thousands of chemical starting points for antimalarial lead identification” (Nature, 2010)
